Assay outcomes deposited in PubChem BioAssay by Sanford-Burnham Center for Chemical Genomics.
CYP2C9 inhib: human CYP2C9 inhibition | 20% of 96,000 active | CYP2C9 Supersomes, luciferin-H conversion, luminescence | inhibition, % at 5 µM | P11712;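 active = blocking of liver enzyme CYP2C9 beyond about 50% at 5 µM, limit read from the data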
Target sequence (P11712 whole entry, looked up): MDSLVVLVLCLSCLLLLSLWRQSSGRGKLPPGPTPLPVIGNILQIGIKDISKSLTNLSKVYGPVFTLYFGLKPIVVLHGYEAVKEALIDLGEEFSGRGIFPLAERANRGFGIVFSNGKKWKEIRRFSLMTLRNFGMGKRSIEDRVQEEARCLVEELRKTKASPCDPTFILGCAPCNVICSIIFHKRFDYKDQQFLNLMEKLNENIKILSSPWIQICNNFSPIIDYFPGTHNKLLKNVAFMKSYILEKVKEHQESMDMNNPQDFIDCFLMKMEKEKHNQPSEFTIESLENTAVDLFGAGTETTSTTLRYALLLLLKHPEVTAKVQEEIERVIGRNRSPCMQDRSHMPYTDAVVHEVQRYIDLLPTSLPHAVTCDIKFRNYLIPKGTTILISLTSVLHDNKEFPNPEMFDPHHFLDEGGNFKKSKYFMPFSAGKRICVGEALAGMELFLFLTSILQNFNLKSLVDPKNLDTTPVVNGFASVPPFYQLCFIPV
PLAP act: activators of human placental alkaline phosphatase. P05187. purified PLAP enzyme, luminescent substrate read-out; stronger effect = higher value. activation fold at 20 µM. 1.2% of 96,000 active. AID 696; in the data active = activation fold above about 2
CYP2C19 activ: cytochrome P450 2C19 (human) activation; P33261; recombinant CYP2C19, luciferin-H EGE luminescence; stronger effect = higher value; 0 = fully inhibited enzyme, 1 = untreated enzyme; activation factor at 5 µM; 96,000 tested, under 10 active; AID 1025;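 active = activation factor of at least 2 at 5 µM in the primary screen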;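 note: 0 = wells with 2.5 mM tranylcypromine and 1 = vehicle-only wells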
CYP2C19 inhib: human CYP2C19 inhibition. 21% of 96,000 active. inhibition, % at 5 µM. AID 778. CYP2C19 Supersomes, luciferin-H EGE luminescence, 30 min;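 active = CYP2C19 inhibition above a set limit at 5 µM in the primary screen, cut at about 50% in these data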;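 note: plate controls were negative control wells for no effect and 2.5 mM tranylcypromine positive control for full effect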
CYP2C9 act: activators of human CYP2C9 | P11712 | recombinant CYP2C9, luciferin-H conversion, luminescence; stronger effect = higher value; factor 1 = untreated enzyme, 0 = blocked | activation factor at 5 µM | 1.4% of 96,000 active | AID 1024;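 active = activation factor of 2 or more for CYP2C9 at a 5 µM dose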;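 note: 0 = sulfaphenazole-blocked wells and 1 = vehicle-only wells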
An asterisk follows results filed as active. Most compounds without a hit are left out; they make up all but 31% or so of the library.

SMILES	CYP2C9 inhib	PLAP act	CYP2C19 activ	CYP2C19 inhib	CYP2C9 act
COC(=O)c1cccc(NC(=O)COC(=O)CSc2nc(C)cc(C)n2)c1	28.5	1	0.7	26.4	0.7
CC1(C)Cc2ccccc2-c2nc(NCCO)n(-c3ccccc3)c(=O)c21	34.6	1.8	0.4	61.4*	0.7
Cc1ccccc1CSc1nccn1-c1ccccc1	57.4*	0.8	0.2	81.6*	0.4
Cc1ccccc1C(=O)Nc1sc(C)c(C)c1C(=O)c1ccccc1	36.3	0.8	0.7	28.3	0.6
COC(=O)C1=C(C)NC(=O)NC1c1ccc(OCC(=O)N2CCCCC2)cc1 (stereo not drawn)	11.2	1.1	1.1	-9.0	0.9
Brc1[nH]nc2ccccc12	-11.5	1	0.9	10.4	1.1
CC(=O)C1=C(C)NC(SCC(=O)c2ccc(F)cc2)=C(C#N)C1c1ccco1 (stereo not drawn)	79.7*	1.2	0	97.8*	0.2
COc1ccc(/C=N/n2c(SC)nnc(C(C)(C)C)c2=O)cc1OC	56.8*	1.6	0.3	71.1*	0.4
CN1CCN(C(=O)c2cn(-c3ccccc3)nc2-c2cccnc2)CC1	-30.2	1.2	1	-1.9	1.3
Cc1ccc(SCC(=O)N2CC(C)OC(C)C2)cc1 (stereo not drawn)	29.6	1.1	0.3	68.7*	0.7
COc1cccc(/C(O)=C2\C(=O)C(=O)N(c3ccccn3)C2c2cccc(OC)c2OC)c1 (stereo not drawn)	1.2	1.3	1.1	-13.5	1
CCOc1ccc(NS(=O)(=O)c2ccc3c(c2)oc(=O)n3C)cc1	24.7	1	0.9	6.6	0.8
CCOc1ccccc1NC(=O)Cc1coc2cc(C)ccc12	89.9*	0.8	0.1	94.6*	0.1
CC1CCN(C(=S)c2ccccc2O)CC1	29.0	1.2	0.1	94.4*	0.7
O=C(Nc1c(Cl)cc(Cl)cc1-c1nc2ccccc2s1)c1ccc(Br)o1	55.3*	1.2	0.9	10.9	0.4
CCCc1nnc(NC(=O)CCC(=O)N2CCCCC2CC)s1 (stereo not drawn)	-9.8	1	0.9	10.0	1.1
O=C(O)c1ccc2c(c1)N(Cc1cccc(F)c1)C(=O)CS2	4.1	1.1	1.2	-16.6	1
CCC(=O)NC(=S)Nc1cccc(C(C)=O)c1	14.9	1	0.9	9.9	0.9
O=C(CSc1ncc(-c2ccccc2)nn1)NCc1ccco1	5.7	0.8	1	4.9	0.9
Cc1cc(NC(=O)CSc2nnc(-c3cccnc3)n2C2CCCCC2C)no1 (stereo not drawn)	9.2	1	0.8	20.6	0.9
O=C(Nc1ccc2c(c1)oc1ccccc12)C1CC1	-0.3	1	0.9	6.5	1
Cc1ccc(S(=O)(=O)N(CC(=O)N2CCC(C)CC2)c2cccc(C)c2)cc1	86.5*	2.2*	0.2	81.6*	0.1
Cn1c(C(=O)N2CCC(C(=O)N3CCN(Cc4ccc5c(c4)OCO5)CC3)CC2)cc2sccc21	-54.5	1.6	0.5	50.7*	1.5
CCCn1c(SCCc2ccccc2)nc2c1c(=O)[nH]c(=O)n2C	58.6*	1.1	0.5	50.2*	0.4
Cc1cc(C(=O)CSc2nn3c(=O)c(C(C)(C)C)nnc3s2)c(C)n1-c1ccc(F)cc1	57.7*	1.3	0.7	31.3	0.4
SMILES	CYP2C9 inhib	PLAP act	CYP2C19 activ	CYP2C19 inhib	CYP2C9 act
CCOC(=O)/C=C/S(=O)(=O)c1ccc(NC(C)=O)cc1	26.5	0.8	0.9	9.1	0.7
CCOC(=O)c1ccc(NC(=O)C2(c3ccc(OC)cc3)CCCC2)cc1	11.8	0.9	0.8	16.7	0.9
CC(C)NC(=O)C1(O)c2ccccc2NC(=O)N1c1ccc(Cl)c(Cl)c1 (stereo not drawn)	45.8	0.9	0.7	26.5	0.5
Cc1cc(C)cc(-n2c(C)cc(/C=N/NC(=O)CN(c3c(C)cccc3C)S(C)(=O)=O)c2C)c1	49.4	2*	0.8	17.8	0.5
CCOC(=O)c1c(C)c(C(=O)N2CCc3ccccc3C2)c(C)n1CC	45.0	1.4	0.1	85.6*	0.6
CN(C)/C=C(/C(=O)c1ccc(Cl)cc1Cl)S(=O)(=O)c1ccc(Cl)cc1	95.1*	1.3	0.2	79.5*	0
COc1ccc(C)cc1S(=O)(=O)Nc1ccc(F)cc1	72.3*	0.9	0.1	87.9*	0.3
O=C(CSc1nc2ccccc2o1)NCc1n[nH]c(=O)c2ccccc12	-50.4	1	1.1	-12.8	1.5
Cc1ccccc1-n1nc(C)c2cc(C(=O)N3CCN(S(=O)(=O)c4ccccc4)CC3)sc21	-9.1	1.2	1.1	-8.4	1.1
O=C(CC1C(=O)NCCN1C(=O)Nc1ccccc1)Nc1ccc2c(c1)OCO2 (stereo not drawn)	32.2	1.4	0.8	16.3	0.7
O=C(c1ccc(CS(=O)(=O)Cc2ccc(Cl)cc2)o1)N1CCCC1	40.4	1	0.7	30.3	0.6
Cn1cc(S(=O)(=O)CC(=O)N2CCCc3ccccc32)c2ccccc21	-88.4	1.6	0.2	83.5*	1.9
CCn1c(-c2ccc(F)cc2)cnc1SCC(=O)N1CCCCC1C (stereo not drawn)	39.6	1.2	0.4	62.7*	0.6
COc1cccc(CNC(=O)CCS(=O)(=O)c2cccs2)c1	16.8	0.9	0.5	52.9*	0.8
CCCC1=C(C(=O)OCC)C(c2ccc(F)cc2)n2ncnc2N1 (stereo not drawn)	75.5*	0.9	0.5	54.8*	0.2
O=C(Nc1ccc(F)cc1)c1ccc(S(=O)(=O)NCC2CCCO2)cc1 (stereo not drawn)	38.4	1	0.9	13.0	0.6
Cc1nnc2ccc(Oc3ccc(-c4ccccc4)cc3)nn12	22.0	1.4	0.8	16.2	0.8
Brc1cccc(-c2nnc3sc(CN4CCC5(CC4)OCCO5)cn23)c1	14.4	1.2	0.9	5.7	0.9
Cc1cc(C)n(C2CCCCC2OC(=O)c2ccccc2)n1 (stereo not drawn)	18.9	1.3	0.5	53.0*	0.8
CN(/N=C/c1ccncc1)C1=NS(=O)(=O)c2ccccc21	33.0	1	0.5	54.9*	0.7
COc1ccc(C(=O)/C=C\c2ccc(NC(=O)c3cccs3)cc2)cc1	4.7	0.9	0.8	19.4	1
O=C(CCSc1nc(-c2ccco2)cc(C(F)(F)F)n1)Nc1ccc2c(c1)OCO2	59.5*	0.9	0.4	64.0*	0.4
CN(Cc1ccc(-n2cccn2)cc1)C(=O)c1cnn2c1NC(c1ccco1)CC2C(F)(F)F (stereo not drawn)	78.2*	1.5	0.5	48.9	0.2
CCOC(=O)c1[nH]c2ccc(OCC)cc2c1NC(=O)CN1CCCC(C)C1 (stereo not drawn)	59.6*	1.6	0.2	77.6*	0.4
C#CCSc1nc(Cc2ccc(Cl)cc2)nc2ccccc12	6.8	0.9	1	4.3	0.9
CCC(C)(C)NC(=O)c1ccc(S(=O)(=O)N(C)c2ccccc2OC)cc1	64.7*	1.2	0.8	15.0	0.4
CC(C(=O)O)C1SC(=O)NC1=O (stereo not drawn)	0.8	1.2	1.2	-15.1	1
Cc1cc(NCc2ccccn2)ccc1Br	22.9	0.9	0.4	62.9*	0.8
CCOc1ccc2oc(-c3ccccc3)c(C(=O)O)c2c1	-11.8	0.8	1.1	-9.7	1.1
O=C(Nc1nc(-c2ccccc2)cs1)C1COc2ccccc2O1 (stereo not drawn)	34.7	1.1	0.8	22.9	0.7
